# From the supplement of paper PMC6555819
# What was measured:
# Experiment in all cases: PBM binding z-score (relative to random genomic background probes); higher = stronger binding; sequences stand for … in GC…GCGATTGACAGCGTAGAATGAAGG
# [1] = test system: FXR:RXRa (NR concentration 270 nM, RXRa partner concentration 90 nM)
# Procedure, shortened: (§1)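 For binding z-scores, the reference was random background probes on custom Agilent 4×180K protein-binding microarrays. These arrays were incubated 1 h with ligand-free nuclear receptor dimers in PBS pH 7.4, 2% milk, 0.02% Triton X-100, 1 mM DTT, 0.2 mg/mL BSA and 0.4 mg/ml salmon testes DNA. Fluorescence was scanned after antibody detection of each partner (one per run) and regression-normalized.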
# [2] = test system: LXRa:RXRa (NR concentration 270 nM, RXRa partner concentration 90 nM)
# Procedure, shortened: as §1
# [3] = test system: LXRa homodimer (NR concentration 270 nM)
# Procedure, shortened: as §1
# [4] = test system: LXRb:RXRa (NR concentration 270 nM, RXRa partner concentration 90 nM)
# Procedure, shortened: as §1
# [5] = test system: LXRb homodimer (NR concentration 270 nM)
# Procedure, shortened: as §1
# [6] = test system: PPARa:RXRa (NR concentration 270 nM, RXRa partner concentration 90 nM)
# Procedure, shortened: as §1
# [7] = test system: PPARg:RXRa (NR concentration 180 nM, RXRa partner concentration 90 nM)
# Procedure, shortened: as §1
# [8] = test system: PPARg:RXRa 270nM:90nM, anti-RXR (NR concentration 270 nM, RXRa partner concentration 90 nM)
# Procedure, shortened: as §1
# [9] = test system: PPARg:RXRa 30nM:10nM, anti-RXR (NR concentration 30 nM, RXRa partner concentration 10 nM)
# Procedure, shortened: as §1
# [10] = test system: PPARg:RXRa 90nM:30nM, anti-RXR (NR concentration 90 nM, RXRa partner concentration 30 nM)
# Procedure, shortened: as §1
# [11] = test system: PPARg:RXRa DBDmut IVT, anti-RXR (DBD mutation: RXRa K156A/R161A, NR concentration 270 nM, RXRa partner concentration 90 nM)
# Procedure, shortened: as §1
# [12] = test system: PPARg:RXRa IVT, anti-PPARg (NR concentration 270 nM, RXRa partner concentration 90 nM)
# Procedure, shortened: as §1
# [13] = test system: PPARg DBDmut:RXRa IVT, anti-PPARg (DBD mutation: PPARg1 K132A/R137A, NR concentration 270 nM, RXRa partner concentration 90 nM)
# Procedure, shortened: as §1
# [14] = test system: PPARg DBDmut IVT, anti-PPARg (DBD mutation: PPARg1 K132A/R137A, NR concentration 270 nM)
# Procedure, shortened: as §1
# [15] = test system: PPARg homodimer (NR concentration 180 nM)
# Procedure, shortened: as §1
# [16] = test system: PXR:RXRa (NR concentration 270 nM, RXRa partner concentration 90 nM)
# Procedure, shortened: as §1
# [17] = test system: PXR homodimer (NR concentration 270 nM)
# Procedure, shortened: as §1
# [18] = test system: RARa:RXR (NR concentration 270 nM, RXRa partner concentration 90 nM)
# Procedure, shortened: as §1
# [19] = test system: RARa homodimer (NR concentration 270 nM)
# Procedure, shortened: as §1
# [20] = test system: RARb:RXRa (NR concentration 270 nM, RXRa partner concentration 90 nM)
# Procedure, shortened: as §1
sequence,measurement,setting,value
TCTTGTAGATCCAAGGTTAAGAAAGCCGAAGCCT,PBM binding z-score,[1],0.319
same,PBM binding z-score,[2],0.55
same,PBM binding z-score,[3],-0.254
same,PBM binding z-score,[4],0.993
same,PBM binding z-score,[5],-0.378
same,PBM binding z-score,[6],1.65
same,PBM binding z-score,[7],1.15
same,PBM binding z-score,[8],3.41
same,PBM binding z-score,[9],3.23
same,PBM binding z-score,[10],3.55
same,PBM binding z-score,[11],1.7
same,PBM binding z-score,[12],0.596
same,PBM binding z-score,[13],0.181
same,PBM binding z-score,[14],0.325
same,PBM binding z-score,[15],0.227
same,PBM binding z-score,[16],0.966
same,PBM binding z-score,[17],0.261
same,PBM binding z-score,[18],1.18
same,PBM binding z-score,[19],-0.206
same,PBM binding z-score,[20],0.88
TCTTGTAGATCAATACAGGTTAAGAAAGTGCGCT,PBM binding z-score,[1],0.747
same,PBM binding z-score,[2],2.01
same,PBM binding z-score,[3],0.393
same,PBM binding z-score,[4],1.23
same,PBM binding z-score,[5],0.0132
same,PBM binding z-score,[6],1.29
same,PBM binding z-score,[7],0.19
same,PBM binding z-score,[8],1.49
same,PBM binding z-score,[9],2.99
same,PBM binding z-score,[10],2.11
same,PBM binding z-score,[11],2.28
same,PBM binding z-score,[12],1.23
same,PBM binding z-score,[13],0.912
same,PBM binding z-score,[14],1.31
same,PBM binding z-score,[15],1.18
same,PBM binding z-score,[16],1.76
same,PBM binding z-score,[17],0.308
same,PBM binding z-score,[18],1.1
same,PBM binding z-score,[19],0.461
same,PBM binding z-score,[20],0.5
ACTATTAGTTGACTTAGGGCAACCGATACGACGC,PBM binding z-score,[1],0.119
same,PBM binding z-score,[2],0.0991
same,PBM binding z-score,[3],-0.0501
same,PBM binding z-score,[4],0.277
same,PBM binding z-score,[5],0.41
same,PBM binding z-score,[6],0.0707
same,PBM binding z-score,[7],0.995
same,PBM binding z-score,[8],0.159
same,PBM binding z-score,[9],0.448
same,PBM binding z-score,[10],0.379
same,PBM binding z-score,[11],-0.304
same,PBM binding z-score,[12],0.722
same,PBM binding z-score,[13],1.07
same,PBM binding z-score,[14],1.09
same,PBM binding z-score,[15],-0.697
same,PBM binding z-score,[16],0.217
same,PBM binding z-score,[17],0.409
same,PBM binding z-score,[18],0.353
same,PBM binding z-score,[19],0.643
same,PBM binding z-score,[20],0.958
ATCGATAGGTCGAGGTGAGTATAGAGAAAGGGAA,PBM binding z-score,[1],0.48
same,PBM binding z-score,[2],0.636
same,PBM binding z-score,[3],-0.293
same,PBM binding z-score,[4],0.566
same,PBM binding z-score,[5],-0.118
same,PBM binding z-score,[6],2.02
same,PBM binding z-score,[7],0.873
same,PBM binding z-score,[8],0.711
same,PBM binding z-score,[9],0.245
same,PBM binding z-score,[10],0.369
same,PBM binding z-score,[11],-0.366
same,PBM binding z-score,[12],1.03
same,PBM binding z-score,[13],0.292
same,PBM binding z-score,[14],0.326
same,PBM binding z-score,[15],0.276
same,PBM binding z-score,[16],0.415
same,PBM binding z-score,[17],-0.0359
same,PBM binding z-score,[18],0.853
same,PBM binding z-score,[19],0.359
same,PBM binding z-score,[20],1.94
ATCTCTAGGTAAGACTCAGTTCAATGAAGAACGC,PBM binding z-score,[1],0.961
same,PBM binding z-score,[2],1.03
same,PBM binding z-score,[3],1.15
same,PBM binding z-score,[4],1.04
same,PBM binding z-score,[5],1.18
same,PBM binding z-score,[6],0.681
same,PBM binding z-score,[7],0.379
same,PBM binding z-score,[8],0.658
same,PBM binding z-score,[9],0.44
same,PBM binding z-score,[10],0.504
same,PBM binding z-score,[11],1.88
same,PBM binding z-score,[12],1.16
same,PBM binding z-score,[13],1.2
same,PBM binding z-score,[14],1.44
same,PBM binding z-score,[15],1.39
same,PBM binding z-score,[16],2.1
same,PBM binding z-score,[17],2.69
same,PBM binding z-score,[18],1.34
same,PBM binding z-score,[19],1.4
same,PBM binding z-score,[20],0.797
CCTACTTGGCCATTCAGAGGTCATTGATCATATG,PBM binding z-score,[1],3.12
same,PBM binding z-score,[2],4.37
same,PBM binding z-score,[3],6.52
same,PBM binding z-score,[4],4.31
same,PBM binding z-score,[5],1.21
same,PBM binding z-score,[6],3.83
same,PBM binding z-score,[7],0.976
same,PBM binding z-score,[8],2.46
same,PBM binding z-score,[9],0.88
same,PBM binding z-score,[10],1.77
same,PBM binding z-score,[11],1.47
same,PBM binding z-score,[12],1.52
same,PBM binding z-score,[13],1.11
same,PBM binding z-score,[14],0.893
same,PBM binding z-score,[15],2.19
same,PBM binding z-score,[16],4.93
same,PBM binding z-score,[17],1.5
same,PBM binding z-score,[18],4.54
same,PBM binding z-score,[19],1.18
same,PBM binding z-score,[20],3.13
CCTGCTGGGCCACGAAAGGTCATTGATTCAGTGA,PBM binding z-score,[1],3.41
same,PBM binding z-score,[2],5.49
same,PBM binding z-score,[3],4.48
same,PBM binding z-score,[4],4.19
same,PBM binding z-score,[5],0.0525
same,PBM binding z-score,[6],4.2
same,PBM binding z-score,[7],1.59
same,PBM binding z-score,[8],3.23
same,PBM binding z-score,[9],0.385
same,PBM binding z-score,[10],2.27
same,PBM binding z-score,[11],1.93
same,PBM binding z-score,[12],2.25
same,PBM binding z-score,[13],-0.596
same,PBM binding z-score,[14],-0.339
same,PBM binding z-score,[15],5.05
same,PBM binding z-score,[16],5.52
same,PBM binding z-score,[17],1.38
same,PBM binding z-score,[18],5.76
same,PBM binding z-score,[19],2.23
same,PBM binding z-score,[20],4.05
AGAACGAGGGCACGCTGAGTTGATACCAGAGTAG,PBM binding z-score,[1],0.816
same,PBM binding z-score,[2],0.364
same,PBM binding z-score,[3],-0.278
same,PBM binding z-score,[4],0.0367
same,PBM binding z-score,[5],-0.613
same,PBM binding z-score,[6],1.76
same,PBM binding z-score,[7],2.2
same,PBM binding z-score,[8],1.8
same,PBM binding z-score,[9],0.433
same,PBM binding z-score,[10],1.03
same,PBM binding z-score,[11],4.16
same,PBM binding z-score,[12],3.75
same,PBM binding z-score,[13],0.259
same,PBM binding z-score,[14],-0.00374
same,PBM binding z-score,[15],0.189
same,PBM binding z-score,[16],1.25
same,PBM binding z-score,[17],0.342
same,PBM binding z-score,[18],0.748
same,PBM binding z-score,[19],-0.804
same,PBM binding z-score,[20],2.36
TGAATGAGGTTGTAAGATCAGGGAACGTTGCAAA,PBM binding z-score,[1],-0.0998
same,PBM binding z-score,[2],-0.208
same,PBM binding z-score,[3],-0.429
same,PBM binding z-score,[4],-0.35
same,PBM binding z-score,[5],0.0245
same,PBM binding z-score,[6],0.282
same,PBM binding z-score,[7],-0.0383
same,PBM binding z-score,[8],0.349
same,PBM binding z-score,[9],0.261
same,PBM binding z-score,[10],0.21
same,PBM binding z-score,[11],-0.831
same,PBM binding z-score,[12],-0.0172
same,PBM binding z-score,[13],0.744
same,PBM binding z-score,[14],-0.354
same,PBM binding z-score,[15],-0.324
same,PBM binding z-score,[16],-0.125
same,PBM binding z-score,[17],-0.318
same,PBM binding z-score,[18],0.203
same,PBM binding z-score,[19],-0.183
same,PBM binding z-score,[20],0.0234
TAGCCTAGGTCATGCGGGCCCGTATAGTGTCGGC,PBM binding z-score,[1],3.96
same,PBM binding z-score,[2],3.12
same,PBM binding z-score,[3],0.169
same,PBM binding z-score,[4],1.59
same,PBM binding z-score,[5],0.214
same,PBM binding z-score,[6],3.37
same,PBM binding z-score,[7],1.74
same,PBM binding z-score,[8],2.29
same,PBM binding z-score,[9],0.0314
same,PBM binding z-score,[10],1.22
same,PBM binding z-score,[11],1.87
same,PBM binding z-score,[12],3.05
same,PBM binding z-score,[13],-0.348
same,PBM binding z-score,[14],0.0155
same,PBM binding z-score,[15],0.405
same,PBM binding z-score,[16],1.07
same,PBM binding z-score,[17],-0.531
same,PBM binding z-score,[18],2
same,PBM binding z-score,[19],-0.428
same,PBM binding z-score,[20],3.62
ACTATTAGTTGACTTAGGGCAACCAATACGACGC,PBM binding z-score,[1],0.265
same,PBM binding z-score,[2],0.363
same,PBM binding z-score,[3],0.224
same,PBM binding z-score,[4],0.227
same,PBM binding z-score,[5],0.496
same,PBM binding z-score,[6],0.111
same,PBM binding z-score,[7],0.997
same,PBM binding z-score,[8],0.305
same,PBM binding z-score,[9],0.385
same,PBM binding z-score,[10],0.219
same,PBM binding z-score,[11],0.203
same,PBM binding z-score,[12],0.66
same,PBM binding z-score,[13],0.926
same,PBM binding z-score,[14],0.817
same,PBM binding z-score,[15],0.6
same,PBM binding z-score,[16],0.385
same,PBM binding z-score,[17],0.557
same,PBM binding z-score,[18],0.714
same,PBM binding z-score,[19],0.139
same,PBM binding z-score,[20],0.985
